Source: PubChem BioAssay (NCATS)

Target: Glucocorticoid receptor (Homo sapiens) (UniProt P04150)
Assay: GR-GFP Redistribution (AID 450)
Conditions: U2OS GR-GFP nuclear translocation, laser cytometry, 2 h
Potency is read from the fitted curve at half-maximal effect.

Glucocorticoid receptor (Homo sapiens), sequence (P04150 whole entry, looked up): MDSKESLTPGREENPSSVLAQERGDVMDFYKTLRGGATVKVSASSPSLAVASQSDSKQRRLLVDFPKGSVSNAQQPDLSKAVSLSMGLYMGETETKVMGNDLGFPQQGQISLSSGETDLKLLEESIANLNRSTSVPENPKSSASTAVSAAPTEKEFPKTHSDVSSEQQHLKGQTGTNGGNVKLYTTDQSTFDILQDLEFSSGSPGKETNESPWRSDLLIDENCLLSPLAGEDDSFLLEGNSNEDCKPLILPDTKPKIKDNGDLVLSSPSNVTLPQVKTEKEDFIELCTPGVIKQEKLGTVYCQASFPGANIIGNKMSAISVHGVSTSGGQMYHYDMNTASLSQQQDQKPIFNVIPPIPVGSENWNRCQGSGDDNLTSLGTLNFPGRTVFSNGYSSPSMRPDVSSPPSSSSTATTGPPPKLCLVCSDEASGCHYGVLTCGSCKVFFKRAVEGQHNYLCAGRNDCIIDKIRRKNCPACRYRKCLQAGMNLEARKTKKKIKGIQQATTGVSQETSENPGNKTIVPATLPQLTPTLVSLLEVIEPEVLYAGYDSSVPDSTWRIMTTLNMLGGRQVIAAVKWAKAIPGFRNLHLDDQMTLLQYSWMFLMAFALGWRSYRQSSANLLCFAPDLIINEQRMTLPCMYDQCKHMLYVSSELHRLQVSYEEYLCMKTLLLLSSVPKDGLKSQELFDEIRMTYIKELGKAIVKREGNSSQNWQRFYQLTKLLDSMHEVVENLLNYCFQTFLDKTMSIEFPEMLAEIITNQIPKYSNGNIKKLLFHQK

Potency, inactive:
N#Cc1cccc(-c2nc3cnc(N4CCOCC4)nc3n(C3CC3)c2=O)c1 > 9.22 µM
CCNc1ncc2nc(-c3cc(F)cc(F)c3)c(=O)n(C)c2n1 > 9.22 µM
CC(=O)NCCNc1ccnc(-c2ccccc2C(F)(F)F)n1 > 46 µM
CCNc1ncc2nc(-c3cc(F)cc(F)c3)c(=O)n(C[C@H]3CCCO3)c2n1 > 9.22 µM
COc1cccc(-c2cncnc2N(C)Cc2ccco2)c1 > 46 µM
COc1ccccc1-c1ccc2ncnc(NC3CCNCC3)c2c1 > 46 µM
O=c1cnc2cnc(N3CCOCC3)nc2n1C1CC1 > 9.22 µM
CCNc1ncc2nc(C)c(=O)n(-c3ccc(OC)cc3)c2n1 > 9.22 µM
CCNc1ncc2nc(C)c(=O)n(Cc3cccs3)c2n1 > 9.22 µM
Cn1c(=O)c(-c2cccs2)nc2cncnc21 > 9.22 µM
CN(C)c1ncc2ncc(=O)n(C3CC3)c2n1 > 9.22 µM
CCNc1ncc2nc(C)c(=O)n(Cc3ccc(F)cc3)c2n1 > 9.22 µM
CN(C)C(=O)c1ccc(-c2nc(NC3CCNCC3)c3ccccc3n2)cc1 > 46 µM
COc1ccccc1CNc1ncncc1-c1cccnc1 > 46 µM
COc1cccc(Nc2ncc3nc(C)c(=O)n(C)c3n2)c1 > 9.22 µM
Cc1cnc(CNc2ncncc2-c2cccc(C#N)c2)cn1 > 46 µM
Cc1nc2cnc(Nc3ccccc3)nc2n(C2CC2)c1=O > 9.22 µM
CCNc1ncc2nc(C)c(=O)n(C3CC3)c2n1 > 9.22 µM
CCNc1ncc2nc(-c3cn(C)c4ccccc34)c(=O)n(-c3ccc(OC)cc3)c2n1 > 9.22 µM
CN(C)C(=O)c1ccc(-c2cncnc2N2CCNCC2)cc1 > 46 µM
Cc1noc(C)c1-c1ccc2ncnc(NC3CCNCC3)c2c1 > 46 µM
CCNc1ncc2nc(C)c(=O)n(C)c2n1 > 9.22 µM
COc1ccc(CNc2ncncc2-c2cccnc2)c(OC)c1 > 46 µM
COc1ccc(-n2c(=O)cnc3cnc(N4CCOCC4)nc32)cc1 > 9.22 µM
Fc1ccc(Nc2ncncc2-c2ccoc2)cc1 > 46 µM
Cn1c(=O)cnc2cnc(OCc3ccccc3)nc21 > 9.22 µM
COc1cccc(Nc2ncc3nc(C)c(=O)n(CCc4ccccc4)c3n2)c1 > 9.22 µM
Cc1noc(C)c1-c1cc(Nc2ccccc2)ncn1 > 46 µM
COc1ccc(Oc2ncc3ncc(=O)n(C)c3n2)cc1 > 9.22 µM
COCCNc1cc(-c2ccccc2C)ncn1 > 46 µM
CS(=O)(=O)Nc1cccc(-c2cncnc2Nc2ccc(F)cc2)c1 > 46 µM
c1ccc2c(NC3CCNCC3)nc(-c3ccoc3)nc2c1 > 46 µM
c1csc(CNc2cc(-c3ccoc3)ncn2)c1 > 46 µM
COc1ccc(CNc2cc(-c3ccoc3)ncn2)c(OC)c1 > 46 µM
Fc1ccc(Nc2ccnc(-c3ccoc3)n2)cc1 > 46 µM
COc1ccccc1-c1cc(NCc2ccccc2)ncn1 > 46 µM
N#Cc1cccc(-c2cncnc2NCc2cccs2)c1 > 46 µM
CNc1cc(-c2c(C)noc2C)ncn1 > 46 µM

Target: Glucocorticoid receptor (Homo sapiens) (UniProt P04150)
Assay: GR-EFC Redistribution (AID 451; calls by dose curve)
Conditions: CHO-K1 GR-EFC translocation, beta-gal luminescence, 2 h
Summary of the method: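 CHO-K1 cells stably expressing nuclear-localized β-gal enzyme acceptor and GR fused C-terminally to the enzyme donor fragment; ligand-driven nuclear translocation restores β-gal by complementation. Compounds titrated up to 46 uM final, 2 h at 37 °C; luminescence read.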

Potency, inactive:
N#Cc1cccc(-c2nc3cnc(N4CCOCC4)nc3n(C3CC3)c2=O)c1 > 46 µM
CCNc1ncc2nc(-c3cc(F)cc(F)c3)c(=O)n(C)c2n1 > 46 µM
CC(=O)NCCNc1ccnc(-c2ccccc2C(F)(F)F)n1 > 46 µM
CCNc1ncc2nc(-c3cc(F)cc(F)c3)c(=O)n(C[C@H]3CCCO3)c2n1 > 46 µM
COc1cccc(-c2cncnc2N(C)Cc2ccco2)c1 > 46 µM
COc1ccccc1-c1ccc2ncnc(NC3CCNCC3)c2c1 > 46 µM
O=c1cnc2cnc(N3CCOCC3)nc2n1C1CC1 > 46 µM
CCNc1ncc2nc(C)c(=O)n(-c3ccc(OC)cc3)c2n1 > 46 µM
CN(C)c1ncc2ncc(=O)n(C3CC3)c2n1 > 46 µM
CCNc1ncc2nc(C)c(=O)n(Cc3ccc(F)cc3)c2n1 > 46 µM
CN(C)C(=O)c1ccc(-c2nc(NC3CCNCC3)c3ccccc3n2)cc1 > 46 µM
COc1ccccc1CNc1ncncc1-c1cccnc1 > 46 µM
COc1cccc(Nc2ncc3nc(C)c(=O)n(C)c3n2)c1 > 46 µM
Cc1cnc(CNc2ncncc2-c2cccc(C#N)c2)cn1 > 46 µM
Cc1nc2cnc(Nc3ccccc3)nc2n(C2CC2)c1=O > 46 µM
CCNc1ncc2nc(C)c(=O)n(C3CC3)c2n1 > 46 µM
CCNc1ncc2nc(-c3cn(C)c4ccccc34)c(=O)n(-c3ccc(OC)cc3)c2n1 > 46 µM
CN(C)C(=O)c1ccc(-c2cncnc2N2CCNCC2)cc1 > 46 µM
Cc1noc(C)c1-c1ccc2ncnc(NC3CCNCC3)c2c1 > 46 µM
CCNc1ncc2nc(C)c(=O)n(C)c2n1 > 46 µM
COc1ccc(-n2c(=O)cnc3cnc(N4CCOCC4)nc32)cc1 > 46 µM
Fc1ccc(Nc2ncncc2-c2ccoc2)cc1 > 46 µM
Cn1c(=O)cnc2cnc(OCc3ccccc3)nc21 > 46 µM
COc1cccc(Nc2ncc3nc(C)c(=O)n(CCc4ccccc4)c3n2)c1 > 46 µM
COc1ccc2[nH]cc(CCNc3ncncc3-c3c(C)noc3C)c2c1 > 46 µM
Cc1noc(C)c1-c1cc(Nc2ccccc2)ncn1 > 46 µM
COc1ccc(Oc2ncc3ncc(=O)n(C)c3n2)cc1 > 46 µM
COCCNc1cc(-c2ccccc2C)ncn1 > 46 µM
CS(=O)(=O)Nc1cccc(-c2cncnc2Nc2ccc(F)cc2)c1 > 46 µM
c1ccc2c(NC3CCNCC3)nc(-c3ccoc3)nc2c1 > 46 µM
c1csc(CNc2cc(-c3ccoc3)ncn2)c1 > 46 µM
COc1ccc(CNc2cc(-c3ccoc3)ncn2)c(OC)c1 > 46 µM
O=c1cnc2cnc(Nc3ccccc3)nc2n1Cc1ccc(F)cc1 > 46 µM
Fc1ccc(Nc2ccnc(-c3ccoc3)n2)cc1 > 46 µM
COc1ccccc1-c1cc(NCc2ccccc2)ncn1 > 46 µM
CNc1cc(-c2c(C)noc2C)ncn1 > 46 µM
